# PubChem BioAssay
# Several values for one entry are separate records, joined by “and”; a condition that tells them apart may be missing. Equal entries are not always repeated. A number with no mark means an inactive call. Activity calls are given as the source filed them. Unless noted, the rule behind the calls is not given here.
# How the values were obtained:
# [1] = antimalarial activity against Dd2 strain (AID 2302;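 active = growth inhibition above 50% at the single 2 µM test dose, taken to imply half-maximal potency below 2 µM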;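 note: 0% = DMSO untreated growth and 100% = chloroquine plus artemisinin killed control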); settings: P. falciparum Dd2 in RBCs, LDH growth readout, 72 h; at 2 µM; stronger effect = higher value
# [2] = human hepatoma cell viability loss – ATP luminescence, cytotoxicity control for P. falciparum antimalarial project, primary screen (AID 2303;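 active = inhibition above 50%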;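 note: 0% = DMSO wells and 100% = digitonin-killed cells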); settings: HepG2 viability, 24-48 h, at 10 µM, stronger effect = higher value
# [3] = target: L-lactate dehydrogenase (Plasmodium falciparum (isolate CDC / Honduras)) (UniProt Q27743); experiment: PfLDH activity inhibition – cell lysate, 3D7 strain, counter-screen for P. falciparum growth inhibition project (AID 2304);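 note: 0% = vehicle and 100% = reference inhibitor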; settings: P. falciparum 3D7 crude extract, LDH APAD/NBT absorbance; at 2 µM; stronger effect = higher value
# L-lactate dehydrogenase (Plasmodium falciparum (isolate CDC / Honduras)), sequence (Q27743 whole entry, looked up): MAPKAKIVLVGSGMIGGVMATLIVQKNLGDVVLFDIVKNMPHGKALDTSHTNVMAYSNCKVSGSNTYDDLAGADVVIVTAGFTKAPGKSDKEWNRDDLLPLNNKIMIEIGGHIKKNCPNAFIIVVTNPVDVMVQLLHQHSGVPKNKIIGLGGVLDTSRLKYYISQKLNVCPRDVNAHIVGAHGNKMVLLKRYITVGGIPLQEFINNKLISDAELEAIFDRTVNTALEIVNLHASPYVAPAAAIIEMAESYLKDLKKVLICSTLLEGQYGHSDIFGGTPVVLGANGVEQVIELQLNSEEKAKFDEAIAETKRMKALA
# [4] = inhibition of 3D7 malaria parasite growth – strain 3D7 (AID 2306);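 note: 0% = DMSO wells and 100% = chloroquine plus artemisinin control wells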; settings: P. falciparum 3D7 erythrocytic growth, LDH absorbance, 72 h; at 2 µM; stronger effect = higher value
SMILES,growth inhibition [1],inhibition [2],inhibition [3],growth inhibition [4]
CCCO[C@H](C(=O)OC)[C@@H](CC1Cc2ccccc2C1)C(=O)NCCC1=CCCCC1,57% (active),6%,1%,93% (active)
C=CC[C@H](C[C@H](O)[C@H](Cc1ccccc1)NC(=O)c1ccc(-n2cccn2)cc1)C(=O)NC1CCCCC1,0%,1%,1%,96% (active)
CCC[C@@H]([C@@H](CC(C)C)C(=O)N[C@@H](CCCN=C(N)NS(C)(=O)=O)C(=O)Nc1nccs1)N(O)C=O,41%,10%,0%,95% (active)
COc1cc(C=C(C2=NC(=O)CS2)c2nc3cccnc3n2C)ccc1O,48%,7%,-7%,89% (active)
CC1CCC(C[C@@H](C(=O)N[C@@H](CCC(=O)N2CCCCC2)C(=O)Nc2nccs2)[C@H](C(C)C)N(O)C=O)CC1 (stereo partly drawn),70% (active),38%,7%,87% (active)
O=C(NN=Cc1nc2ccccc2[nH]1)c1cccc([N+](=O)[O-])c1,82% (active),-3%,2%,99% (active)
CC(C)C[C@@H](C(=O)N[C@H](C(=O)Nc1nccs1)C(C)(C)C)[C@H](CCC(F)(F)F)N(O)C=O,71% (active),11%,5%,97% (active)
C[C@@H]([C@@H](CCCc1ccc(Cl)cc1)C(=O)N[C@H](C(=O)Nc1cccnc1)C(C)(C)C)N(O)C=O,99% (active),7%,1%,100% (active)
O=C(Nc1cccc(-c2nn3ccccc3c2-c2ccnc(Nc3ccc(-c4cc[nH]n4)cc3)n2)c1)c1c(F)cccc1F,98% (active),68% (active),5%,98% (active)
Oc1ccc2ccccc2c1C=NNc1nc(Nc2ccccc2)nc(Nc2ccccc2)n1,73% (active),55% (active),-2%,99% (active)
Oc1ccc2ccccc2c1C=NNc1nc(Nc2ccccc2)nc(N2CCOCC2)n1,49%,66% (active),-5%,100% (active)
COc1cc(-c2nc(-c3ccc4c(c3)CCC4=NO)c(-c3ccncc3)[nH]2)ccc1OCCN1CCN(C)CC1,77% (active),53% (active),3%,99% (active)
Oc1cccc(-c2nc(-c3ccccc3)c(-c3ccc4oc5ccc(-c6[nH]c(-c7cccc(O)c7)nc6-c6ccccc6)cc5c4c3)[nH]2)c1,35%,30%,4%,91% (active)
O=C(NC=Nc1cc([N+](=O)[O-])c(-c2cccnc2)n1-c1ccc(O)cc1)c1ccccc1,62% (active),17%,6%,102% (active)
CCC[C@@H](C(=O)NCCc1cccc(OC)c1)N1C(=O)c2c(ccc(OC)c2OC)C1C(=O)Nc1c(C)cccc1C (stereo partly drawn),32%,6%,3%,94% (active)
O=[N+]([O-])c1cccc(-c2nc3ccc(C4=N[C@H]5CCCC[C@H]5N4)cc3[nH]2)c1,81% (active),4%,-7%,101% (active)
Nc1cc(C=Cc2ccc(O)cc2)nc2ccccc12,14%,15%,3%,100% (active)
Nc1ccc(-c2nc3cc(C4=N[C@H]5CCCC[C@H]5N4)ccc3o2)cc1[N+](=O)[O-],33%,16%,1%,95% (active)
c1cc2nc(CCCCc3nc4ccc(C5=N[C@H]6CCCC[C@H]6N5)cc4[nH]3)[nH]c2cc1C1=N[C@H]2CCCC[C@H]2N1,88% (active),5%,6%,90% (active)

SMILES,growth inhibition [1],inhibition [2],inhibition [3],growth inhibition [4]
Nc1c2c(nc3ccccc13)C(=Cc1ccc(O)cc1)CCC2,6%,9%,5%,99% (active)
CN(C)CCCOc1ccc(-c2nc(-c3ccc4c(c3)CCC4=NO)c(-c3ccncc3)[nH]2)cc1,63% (active),68% (active),-3%,96% (active)
CN(C)c1nc(NCc2ccccc2)nc(NN=Cc2cc([N+](=O)[O-])ccc2O)n1,90% (active),48%,-5%,100% (active)
CCC[C@@H]([C@@H](CC1CCCCC1)C(=O)N[C@H](C(=O)Nc1ccccn1)[C@H](C)CC)N(O)C=O,87% (active),24%,2%,96% (active)
Oc1cccc(-c2nc3ccc(C4=N[C@H]5CCCC[C@H]5N4)cc3[nH]2)c1,97% (active),-3%,1%,98% (active)
COc1ccc2nc(C)cc(NN=Cc3cc(C)ccc3O)c2c1,100% (active),78% (active),-2%,100% (active)
CCC[C@@H]([C@@H](CC1CCCCC1)C(=O)N[C@H](C(=O)Nc1nccc(N)n1)C(C)(C)C)N(O)C=O,82% (active),25%,5%,96% (active)
CC(=NNC(N)=O)C1=C(O)C(c2ccccc2)N(C2CCCCC2)C1=O (stereo not drawn),96% (active),59% (active),0%,93% (active)
COc1ccc2nccc([C@@H](O)CN3CC[C@H](NCc4nc5c(cc4Cl)SCC(=O)N5)[C@H](F)C3)c2c1,94% (active) and 100% (active),10% and 20%,-3% and 1%,94% (active) and 99% (active)
c1cc2nc(CCCCCc3nc4ccc(C5=N[C@@H]6CCCC[C@@H]6N5)cc4[nH]3)[nH]c2cc1C1=N[C@@H]2CCCC[C@@H]2N1,98% (active),8%,1%,96% (active)
Oc1cccc(-c2nc(-c3cccc(I)c3)c(-c3ccc(-c4nc(-c5cccc(O)c5)[nH]c4-c4cccc(I)c4)cc3)[nH]2)c1,66% (active),-4%,-2%,96% (active)
C=CC[C@H](C[C@H](O)[C@H](Cc1ccccc1)NC(=O)c1ccc(-c2cccnn2)cc1)C(=O)NC1CCCCC1,-1%,2%,4%,83% (active)
ON=C1CCc2cc(-c3nc(-c4cccc(OCCNCc5ccc(F)cc5)c4)[nH]c3-c3ccncc3)ccc21,69% (active),76% (active),-3%,89% (active)
COc1ccc(Nc2nc(NN=Cc3cc(Br)ccc3O)nc(Nc3ccc([N+](=O)[O-])cc3)n2)cc1,37%,27%,7%,97% (active)
CN(C)c1nc(NN=Cc2cc(Cl)ccc2O)nc(Nc2ccc(F)cc2)n1,46%,32%,-3%,94% (active)
COc1cc(-c2nc(-c3ccc4c(c3)CCC4=NO)c(-c3ccncc3)[nH]2)ccc1OCCN1CCCCC1,80% (active),75% (active),1%,101% (active)
CN(C)c1cc(NN=Cc2cc(Cl)ccc2O)nc(N(C)C)n1,98% (active),3%,0%,98% (active)
Cc1[nH]c2ccccc2c1C=NNc1nc(Nc2ccccc2)nc(Nc2ccccc2)n1,23%,3%,6%,87% (active)
